Compound activity deposited in PubChem by National Center for Advancing Translational Sciences (NCATS).
Pin1 inhibitor: human Pin1 inhibition | Q13526 | Pin1 FP peptide displacement, HiFluor488, 10 min | Potency, µM (series often up to 115 µM), usual class: inhibitors | actives 0.009% (n = 390,000); active = well fitted inhibition curve with a large enough effect in the polarisation, with a control signal flat, not every such curve was filed as active; inconclusive = small, poorly fitted or top-dose-only effect, or effect the other way, or a change in a side signal; inactive = no such curve, though single readings can be large or run the other way; the % refers to the polarisation
Target sequence (Q13526 whole entry, looked up): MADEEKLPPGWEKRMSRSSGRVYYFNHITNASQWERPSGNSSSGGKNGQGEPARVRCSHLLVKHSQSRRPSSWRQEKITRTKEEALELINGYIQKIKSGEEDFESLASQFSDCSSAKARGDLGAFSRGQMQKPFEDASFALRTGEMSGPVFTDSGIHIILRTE
Tb PGK inh: T. brucei PGK inhibition; Potency, µM (highest dose often 57.5 µM), most hits filed as inhibitors; actives 0.043% (n = 380,000); P07378; PGK/GAPDH coupled, Kinase-Glo luminescence, 60 min; also: nearly all actives have a fitted effect of over 60% in size
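Recombinant glycosomal PGK reaction used 1,3-bisphosphoglycerate generated in-well by GAPDH (100nM final) in 100mM TEA pH 7.6, 5mM MgCl2, 0.01% Tween-20. After 60 minutes at room temperature, ATP was read by Kinase-Glo Plus luminescence end-point.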
Tb PFK inh: inhibitors of T. brucei phosphofructokinase; O15648; T. brucei PFK, ADP-Glo luminescence; Potency, µM (highest dose often 57.5 µM), actives largely listed as inhibitors; actives 0.17% (n = 330,000); AID 485367; also: nearly all actives have a fitted effect of over 60% in size
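In TEA buffer at pH 8.0 with 5 mM MgCl2, enzyme (1.25 nM) converted F6P (0.5 mM) and ATP (0.1 mM) for 45 min at room temperature. ADP product was read by luciferase luminescence.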
Chronic BCR inh: inhibitors of chronic active B-cell receptor signaling; ABC-DLBCL IkBa-CBG/CBR reporter, luminescence ratio, 4 h; Potency, µM (top dose mostly 46.1 µM), most hits filed as inhibitors; actives 0.05% (n = 340,000); active = well fitted inhibition curve with a large enough effect in the signal ratio, with a control signal flat, not every such curve was filed as active; inconclusive = small, poorly fitted or top-dose-only effect, or effect the other way, or a change in a side signal; the % refers to the signal ratio
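Doxycycline induced both beetle luciferases in TMD8 lymphoma cells; IKK-driven degradation limits the IkappaBalpha-fused green signal, while red luminescence normalises for cell number and nonspecific effects. Compounds tested up to 46 uM, 4 hrs.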
PI4K2A block: inhibitors of human PI4K2A; activity change, negative = inhibition, % at 76.9 µM; Q9BTU6; AID 1346378; purified PI4K2A, ADP-Glo luminescence, 1 h; stronger effect = lower value; actives 0.13% (n = 420,000); in the data active = activity change below about -50%; inconclusive = mostly about -30% to -49%
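In this quantitative HTS, ADP production by PI4K2A was quantified luminescently after 1 h at ambient temperature; 100 microM adenosine served as plate-quality control.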
Hits are given with their value; 0 = inactive; ? = inconclusive; - = no result shown. In the library only some 0.34% were active in any assay of this set; here they are far more common. Unless noted, calls follow the shape of the dose curve; as a rule, active = well fitted curve in the direction sought with a large enough effect; inconclusive = small, poorly fitted or top-dose-only effect, or another doubt; inactive = no such curve, though single readings can be large; an effect the other way counts as inactive or inconclusive.

SMILES | Pin1 inhibitor | Tb PGK inh | Tb PFK inh | Chronic BCR inh | PI4K2A block
NC(=S)N/N=C1\CC(c2ccc3c(c2)OCCO3)Oc2ccc(F)cc21 (centres undefined) | 0 | 0 | 0 | ? | 0
Cc1[nH]c2c(Cl)cccc2c(=O)c1CN1CCCC1 | 0 | 0 | 0 | 0 | 0
CSc1cc2c(s1)c1cnn(Cc3ccccc3F)c(=O)c1n2C | 0 | - | - | - | -
O=C(OCC(=O)N1CCN(c2ccccc2)CC1)c1cccc(Cl)c1 | 0 | 0 | 0 | 0 | 0
Cc1cc(O)c2c(c1)C(=O)C13C(=C2O)C(=O)[C@H]2[C@@H](O)[C@@H]1[C@H]1[C@H](O)[C@@H]3C(=O)C3=C(O)c4c(O)cc(C)cc4C(=O)C312 (some centres undefined) | 0 | 0 | 0 | ? | -75.3
CC1Oc2ccccc2N(CC(=O)N(Cc2ccccc2)Cc2ccccn2)C1=O (centres undefined) | 0 | 0 | 0 | ? | -71.2
COc1ccc(OCc2cccc(C(=O)O)c2)cc1 | 0 | 0 | 0 | ? | ?
O=C(Nc1ccc([N+](=O)[O-])cc1)Nc1ccc(Cl)cc1F | 0 | 0 | 0 | ? | 0
COc1ccc(O)c(C(c2c(C)[nH][nH]c2=O)c2c(C)[nH][nH]c2=O)c1 | 0 | 0 | 0 | 0 | -62
CN(C)C(=O)C1CCN(c2nc(-c3ccc(Br)cc3)cs2)CC1 | 0 | - | - | - | -
COc1ccc2[nH]c3c4c(ccc3c2c1)C(=O)C=CC4=O | 0 | 0 | 12µM | ? | 0
NC(=S)N/N=C1\CC(c2ccc3c(c2)OCCCO3)Oc2ccc(F)cc21 (centres undefined) | ? | 0 | 0 | 17.8µM | 0
CCOc1ccc(-c2ccc(SC)nn2)cc1 | 0 | ? | ? | ? | -85.0
CCCC/C(O)=C/c1nc2ccccc2[nH]c1=O | ? | 0 | 0 | 14.6µM | 0
Cc1nn(-c2cccc(Cl)c2)c2c1C(c1cccnc1)C(C#N)=C(N)O2 (centres undefined) | 0 | 0 | 0 | ? | -51.0
Nc1ccc2c(c1)C(=O)C(=O)c1ccccc1-2 | ? | ? | 0 | ? | ?
CCOC(=O)C1=C(C)OC2(O)c3ccccc3C(=O)C12O (centres undefined) | - | 0 | 0 | ? | -52
CCOc1cc(C(=O)Nc2cc(C)ccn2)cc(OCC)c1OCC | 0 | 0 | 0 | ? | 0
COc1ccc(OC)c(C(c2c(C)[nH][nH]c2=O)c2c(C)[nH][nH]c2=O)c1 | 0 | 0 | 0 | ? | ?
COc1ccc(-c2cn3c(n2)sc2cc(C(=O)NCc4ccccc4)ccc23)cc1 | 0 | 0 | - | - | 0
COc1cc(/C=C/[N+](=O)[O-])ccc1OCc1cccc(C(=O)O)c1 | 28µM | ? | ? | ? | -51
Cc1cccc(OCC(O)CNC(C)(C)C)c1C (centres undefined) | - | - | - | - | 0
O=S(=O)(c1ccc2nc(-c3ccco3)c(-c3ccco3)nc2c1)N1CCOCC1 | ? | 0 | 0 | 0 | -55
O=c1c2ccccc2cnn1-c1nc2ccccc2[nH]1 | 0 | 10µM | ? | ? | -73
Cc1ccccc1OCCn1cnc2c(N)ncnc21 | 0 | 0 | 0 | 18.4µM | 0
SMILES | Pin1 inhibitor | Tb PGK inh | Tb PFK inh | Chronic BCR inh | PI4K2A block
CCOC(=O)C1=C(C)NC(C)=C(C(=O)OCC)C1c1ccncc1 | - | 0 | - | - | -76
O=C(COC(=O)c1ccccc1)Nc1cccc(S(=O)(=O)NC2=NCCCCC2)c1 | 0 | 0 | 0 | 0 | 0
CCn1c(CCC(N)=O)nnc1SCC(=O)c1cc(C)n(C2CC2)c1C | 0 | 0 | 0 | 0 | -53
CC(C)(C)/C(O)=C/c1nc2ccccc2[nH]c1=O | 0 | 0 | 0 | 0 | 0
COc1ccc2[nH]c(=O)cc(C(=O)O)c2c1 | 0 | 0 | 0 | 0 | 0
CC(C)(C)c1ccc(Nc2nc(C#N)nc(NC3CCCC3)n2)cc1 | 0 | - | - | - | -
O=C1c2ccccc2C(=O)N1c1cncc2ccccc12 | 0 | - | - | - | -
CC1=C(C(=O)OC(C)C)C2(O)C(=O)c3ccccc3C2(O)N1 (centres undefined) | 0 | 0 | 0 | 0 | 0
Cc1ccc(NC(=O)CSc2nnc(Cc3ccccc3)o2)cc1 | 0 | 0 | 0 | 0 | 0
CCOC(=O)Cc1nnc(Nc2ccc(C)cc2)c2ccccc12 | 0 | 0 | 0 | ? | -75
CCC(C)NC(=O)c1c(F)c(F)c(F)c(F)c1F (centres undefined) | 0 | 0 | 0 | 0 | -63.0
COc1cc(C=C2C(=O)C=CC2=O)ccc1O | - | - | - | - | -56
O=c1cc(-c2cccc(F)c2)[nH]c2ccccc12 | 0 | 0 | 0 | 21µM | 0
